Records with an inconclusive call do not appear. A call without a number means that no potency is given here. Unmarked numbers belong to inactive results. Activity calls are given as the source filed them. Calls follow the shape of the dose curve; as a rule, active = well fitted inhibition curve with a large enough effect; inconclusive = small, poorly fitted or top-dose-only effect; inactive = flat fitted curve, though single readings scatter.
Test: Primary qHTS for inhibitors of nuclear receptor binding SET domain protein 2 (NSD2) in an isogenic RCH-ACV NSD2 p.E1099K mutant (9B) (AID 1645876); also: nearly all actives have a fitted effect of over 70% in size
Conditions: RCH-ACV (leukaemia line) NSD2 E1099K (9B) viability, CellTiter-Glo, 72 h; series mostly up to 44.9 µM
Potency is read from the fitted curve at half-maximal effect.

| SMILES | Potency | activity change, negative = viability loss |
| --- | --- | --- |
| C=C1CCC2C(C)(C(=O)OC)CCCC2(C)C1CCC(C)CC(=O)O (stereo unspecified) | inactive | – |
| CC1CC[C@]2(C(=O)O)CC[C@]3(C(=O)O)C(=CCC4[C@@]5(C)CC[C@H](O[C@@H]6O[C@H](CO)[C@@H](O)[C@H](O)[C@H]6O)C(C)(C)C5CC[C@]43C)C2C1C (stereo partly specified) | inactive | – |
| Clc1cc2c(NC3CCCC3)nnc(-c3ccncc3)c2cc1Cl | inactive | – |
| COc1cc(O)c2c(c1)C1=C[C@H](O)[C@@H](O)C[C@]1(C)OC2=O | inactive | – |
| COC(=O)C1(C)c2[nH]c3ccccc3c2CCN1C(=O)CCl (stereo unspecified) | 2580 nM (active) | – |
| CC1(C)CCC2(C(=O)OC3OC(CO)C(O)C(O)C3O)CCC3(C)C(=CCC4C5(C)CCC(OC6OC(C(=O)O)C(OC7OC(CO)C(O)C(O)C7O)C(OC7OC(CO)C(O)C(O)C7O)C6O)C(C)(C)C5CCC43C)C2C1 (stereo unspecified) | – | -4.92% [at 9.23 µM] |
| CC1=C(C)C(=O)OC(C(C)C2CCC3C4CC=C5CC(OC6OC(COC7OC(CO)C(O)C(O)C7O)C(O)C(O)C6O)CC(O)C5(C)C4CCC23C)C1 (stereo unspecified) | inactive | – |
| COc1ccc2nc(S(=O)(=O)Cc3ncc(C)c(OC)c3C)[nH]c2c1 | inactive | – |
| CC1=CC2/C=C(\C)CC[C@@H](O)[C@@H](O)[C@@H]3O[C@@H]3C(=O)[C@]23C(=O)N[C@@H](CC(C)C)[C@@H]3[C@@H]1C (stereo partly specified) | inactive | – |
| OCCc1ccc(O[C@@H]2O[C@H](CO)[C@@H](O)[C@H](O)[C@H]2O)cc1 | inactive | – |
| COc1c2c(c(C)c3c1C(=O)OC3)OC1(C)CC(O)C34OC(OC)(OC3(C)C)C(O)CC4(C)C1C2 (stereo unspecified) | inactive | – |

Source: PubChem BioAssay (NCATS)
